Data from the supplement of paper PMC6555819.

How the values were obtained:
Test in all cases: PBM binding z-score (relative to random genomic background probes); higher = stronger binding; sequences stand for … in GC…GCGATTGACAGCGTAGAATGAAGG
[1] = system: FXR:RXRa (NR concentration 270 nM, RXRa partner concentration 90 nM)
How it was run: (§1)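 Probes were double-stranded and carried 34-nt variable regions with direct-repeat seeds, single-nucleotide variants, half-site ablations and random human genomic background sequences, printed on custom Agilent 4×180K protein-binding microarrays. Arrays were incubated 1 h with ligand-free nuclear receptor dimers in PBS pH 7.4, 2% milk, 0.02% Triton X-100, 1 mM DTT, 0.2 mg/mL BSA and 0.4 mg/ml salmon testes DNA. Antibodies against each partner (one per run) detected binding, and scanned fluorescence was regression-normalized. Binding z-scores use the random background probes as reference.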

[2] = system: LXRa:RXRa (NR concentration 270 nM, RXRa partner concentration 90 nM)
How it was run: as §1

[3] = system: LXRa homodimer (NR concentration 270 nM)
How it was run: as §1

[4] = system: LXRb:RXRa (NR concentration 270 nM, RXRa partner concentration 90 nM)
How it was run: as §1

[5] = system: LXRb homodimer (NR concentration 270 nM)
How it was run: as §1

[6] = system: PPARa:RXRa (NR concentration 270 nM, RXRa partner concentration 90 nM)
How it was run: as §1

[7] = system: PPARg:RXRa (NR concentration 180 nM, RXRa partner concentration 90 nM)
How it was run: as §1

[8] = system: PPARg:RXRa 270nM:90nM, anti-RXR (NR concentration 270 nM, RXRa partner concentration 90 nM)
How it was run: as §1

[9] = system: PPARg:RXRa 30nM:10nM, anti-RXR (NR concentration 30 nM, RXRa partner concentration 10 nM)
How it was run: as §1

[10] = system: PPARg:RXRa 90nM:30nM, anti-RXR (NR concentration 90 nM, RXRa partner concentration 30 nM)
How it was run: as §1

Sequence | PBM binding z-score [1] | PBM binding z-score [2] | PBM binding z-score [3] | PBM binding z-score [4] | PBM binding z-score [5] | PBM binding z-score [6] | PBM binding z-score [7] | PBM binding z-score [8] | PBM binding z-score [9] | PBM binding z-score [10]
ATCGAAAGGTCGAAGGTGAGTCTACCCACCCGAA | 4.39 | 3.59 | -0.0971 | 2.87 | 0.861 | 4.78 | 4.36 | 5.19 | 2.51 | 4.21
TGTCAAAGCTCAAAGGTAACGTAAGTATCCACAC | 0.08 | -0.0986 | -0.625 | 0.416 | -0.838 | 1.04 | 1.25 | 1.81 | 0.686 | 1.43
ATATGTAGGTTAGGGTCATTCATAAAGTAGGGAA | 5.45 | 4.03 | 1.6 | 4.64 | 1.55 | 5.93 | 8.24 | 6.58 | 4.58 | 6.47
ATATGTACGTTAGGGTCATTCAGAAAGTAGGGAA | 4.38 | 3.61 | 0.485 | 3.96 | 1.15 | 4.77 | 2.68 | 2.97 | 1.27 | 2.07
CGAACTAGGTCACCAGGACACTGAAGAGGTTGGA | 3.92 | 2.61 | 0.155 | 1.95 | -0.211 | 5.31 | 8.46 | 7.07 | 4.81 | 6.92
CCTAGTTGGTCAGGAGGCCACACACCGGATATGA | 0.457 | 0.364 | 0.335 | 0.191 | 0.0739 | 0.181 | 0.848 | 0.732 | 0.118 | 0.128
CGAACTAGGTGAAAGGACAGTGAAAGGCGACGTA | -0.276 | -0.418 | -0.4 | -0.115 | -0.863 | 4.46 | 8.84 | 7.7 | 6.77 | 8.31
CGAACTAGGTCACCAGGACAGAGAAGAGGTTGGA | 4.19 | 2.59 | 0.117 | 1.71 | -0.205 | 5.15 | 8.52 | 7.02 | 4.71 | 6.65
TTACAAAGGTGAGCTGAGGTCGTTGATCCAACTC | 2.66 | 3.19 | -0.299 | 1.68 | -0.674 | 2.86 | 1.57 | 2.39 | 0.713 | 1.38
TCTGCTGGGTCAACGATGGTCAGCTAATCTGCTA | 2.59 | 1.95 | -0.835 | 1.16 | -0.168 | 3.19 | 1.92 | 2.57 | 1.69 | 2.14
CGACCTAGGTCACCAGGACAGTGAAGAGGTTGGA | 4.89 | 2.91 | -0.161 | 2.09 | -0.881 | 4.22 | 5.25 | 4.5 | 1.21 | 3.13
CAAACTAGGTCACCGGGAGGTCAAAGTCCGCATG | 6.46 | 6.26 | 6.39 | 5.87 | 1.73 | 6.17 | 9.53 | 8 | 6.05 | 8.25
